# Assay results reported in PubChem BioAssay (NCATS).
# Records with an inconclusive call do not appear. A number with no mark means an inactive call. Active and inactive are the calls of the source. Calls come from the whole dose curve; as a rule, active = well fitted cell-killing curve with a large enough effect; inconclusive = small, poorly fitted or top-dose-only effect; inactive = flat fitted curve, though single readings scatter. Peptide text beside a SMILES is read from it. * marks the point of attachment. Cbz = O=C(OCc1ccccc1)*
# Experiment: Quantitative highthroughput screen to assess conditional lethalithy of NOMO1 cells grown in RPMI1640 with untreated serum (RPMI+s) (AID 1963876); note: nearly all actives have a fitted effect of over 35% in size
# Conditions: NOMO1 AML cells in RPMI+serum, CellTiter-Glo viability, 48 h; series mostly up to 45.8 µM; viability: at the top concentration
# Excerpt: Assay Provider: Jason Cantor Ph.D.
# Department of Biochemistry
# University of Wisconsin-Madison, Madison, WI, USA
# Chemical screening studies have identified drug sensitivities across hundreds of cancer cell lines but most putative therapeutics fail to translate. Discovery and development of drug candidates in models that more accurately reflect nutrient levels in human blood is a major challenge. Here we performed high-throughput screens in conventional versus Human Plasma-Like Medium (HPLM) to identify compounds that were "missed" when screening using the artificial culture condition. Sets of conditional anticancer compounds spanned phases of clinical development and included non-oncology drugs were assessed. […] We also traced conditional phenotypes for several chemotherapeutics to availability of HPLM-specific metabolites and confirmed others for compounds whose reported targets are encoded by nonessential genes. Our findings establish generalizable strategies for exploiting conditional lethality in HPLM to reveal therapeutic candidates and mechanisms of action in cancer cells.
# Described herein are the results of each viability screens against three cell lines: NOMO1 (an acute myeloid leukemia cell line); P12-Ichikawa (a T-cell acute lymphoblastic leukemia); and SEM (a B-cell ALL). Each assay was screened using 3 different cell culture media: homemade human plasma-Like medium with 10% dialyzed fetal bovine serum (HPLM+ds); RPMI1640 with 10% untreated FBS and 5mM glucose (RPMI+s); and RPMI1640 with 10% dialyzed fetal bovine serum and 5 mM glucose (RPMI+ds).
# PROTOCOL TABLE (as described by Inglese J, Shamu CE and Guy RK. 2007)
# SEQUENCE No. (e.g., 1, 2, 3, etc.); […] (e.g., Cells, Incubation, Reagent, etc.); VALUE and DESCRIPTION.
# 1; Cells; 5 uL; white, solid bottom 1536-well Greiner assay plate.
# 2; Compounds; 23 nL; Kalypsis pin tool (Wako USA) equipped with a 1536-well pin head to transfer to the assay plates.
# 3; Incubation; 48 hours; 37C incubation.
# 4; Reagent; 3 uL; CellTiter Glo (Promega).
# 5; Incubation; 5 min, room temperature
# 6; Detection; Luminescence, Viewlux PerkinElmer.
# NOTES (numbers refer to Sequence numbers above)
# 1. Briefly, 5 ul of cell reagent was dispensed using a Multidrop Combi Dispenser. The NOMO1 and SEM cells were plated at 500 cells/well and the P12-Ichikawa line at 1000 cells/well.
# 2. After seeding the cells, 23 nL of MIPE 4.1 library compounds (in DMSO) were added to each plate using a Kalypsys 1536 Pintool dispenser. Bortezomib at final concentration of […] and DMSO were added to each plate as positive and negative controls respectively. For each screen, MIPE 4.1 compounds were added over an eleven-point concentration range […] in 3-fold dilutions.
# 3. Each plate was covered with a stainless steel gasketed lid to prevent evaporation and incubated for 48 hour at 37C, 95% relative humidity, and 5% CO2.
# 4-5. Three microliter CellTilter-GloTM luminescent substrate mix (Promega) reagent was added to the assay plate and incubated at room temperature for 5 min.
# 6. The luminescence signal was measured using a ViewLux (PerkinElmer) multiplate reader with a 2 second exposure time per plate. Data for each compound were normalized as percent viability such that measurements for DMSO and the empty well controls in each plate were defined as 100% and 0%, respectively.
# Potency is the fitted concentration of half-maximal effect.
Compound,viability,Potency
COCCOC(=O)C1=C(C)NC2=C(C(=O)CC(c3ccccc3OC)C2)C1c1cccc(O)c1 (stereo not given),75.6%,
CC(C)(C)c1nc(-c2cccc(NS(=O)(=O)c3c(F)cccc3F)c2F)c(-c2ccnc(N)n2)s1,,11.8 µM (active)
CC(C)c1cnn2c(NCc3ccccc3)cc(N[C@@H](CO)[C@H](O)CO)nc12,,0.743 µM (active)
Cc1ccc(C(=O)Nc2cccc(C(F)(F)F)c2)cc1Nc1nc(-c2cccnc2)nc2c1cnn2C,97.7%,
Clc1ccc(COC(Cn2ccnc2)c2ccc(Cl)cc2Cl)c(Cl)c1 (stereo not given),91.2%,
CN[C@@H](C)C(=O)N[C@H]1CN(C(=O)CC(C)C)CC[C@H]2CC[C@@H](C(=O)NC(c3ccccc3)c3ccccc3)N2C1=O,,1.32 µM (active)
C[C@]12CC[C@H](O)CC1=CCC1C2CC[C@]2(C)C(n3cnc4ccccc43)=CCC12 (stereo not given in full),85.2%,
Clc1ccc2c(N3CCN(CCCN4CCN(c5ccnc6cc(Cl)ccc56)CC4)CC3)ccnc2c1,101% [at 23.2 µM],
O=c1c(O)c(-c2ccc(O)c(O)c2)oc2cc(O)ccc12,91.2%,
Cc1cc(Nc2cc(N3CCN(C)CC3)nc(C=Cc3ccccc3)n2)n[nH]1,,3.03 µM (active)
COc1ccc(CCC(=O)Nc2nc3ccc(Cl)cc3s2)cc1OC,99.1%,
Clc1ccc(Nc2nnc(Cc3ccncc3)c3ccccc23)cc1,101%,
CN1CCC(=C2c3ccccc3C=Cc3ccccc32)CC1,91%,
CC[C@]1(O)C[C@H]2CN(CCC3=c4ccccc4=N[C]3[C@@](C(=O)OC)(c3cc4c(cc3OC)N(C)[C@H]3[C@@](O)(C(N)=O)[C@H](O)[C@]5(CC)C=CCN6CC[C@]43[C@@H]65)C2)C1,,0.0935 µM (active)
CO[C@@H](C(=O)N1Cc2[nH]nc(NC(=O)c3ccc(N4CCN(C)CC4)cc3)c2C1)c1ccccc1,,0.148 µM (active)
CC(C)(C)OC(=O)N[C@H]1CCCCCC=C[C@@H]2C[C@@]2(C(=O)NS(=O)(=O)C2CC2)NC(=O)[C@@H]2C[C@@H](OC(=O)N3Cc4cccc(F)c4C3)CN2C1=O,98.9%,
CC(=O)OCCN1C(=O)c2c(C)nc3ccc(S(=O)(=O)N4CCOCC4)cc3c2C1=O,,0.264 µM (active)
C[C@]12CC[C@@H]3c4ccc(O)cc4CC[C@H]3[C@H]1[C@@H](O)[C@@H](O)[C@H]2O,96.9%,
CCCCCOC(=O)Nc1nc(=O)n([C@@H]2O[C@H](C)[C@@H](O)C2O)cc1F (stereo not given in full),101%,
CCC(=C(CC)c1ccc(O)cc1)c1ccc(O)cc1,95.4%,

Compound,viability,Potency
Cc1ccc([C@@H]2O[C@H](CO)[C@@H](O)[C@H](O)[C@@H]2O)cc1Cc1ccc(-c2ccc(F)cc2)s1,87.7%,
COc1ccc(C2CC(c3ccccc3)=NN2c2ccc(S(N)(=O)=O)cc2)cc1 (stereo not given),,4.18 µM (active)
Cc1cc(O)c2c(c1)C(=O)c1cc(O)cc(O)c1C2=O,94.2%,
CN1CCN(c2cccc(Nc3nc4c(-c5ccc(S(C)(=O)=O)cc5)cccn4n3)c2)CC1,84.2%,
Nc1cc(C(F)(F)F)c(-c2cc(N3CCOCC3)nc(N3CCOCC3)n2)cn1,,1.87 µM (active)
Cc1c(C)n(Cc2ccc(-c3ccccc3C(=O)O)cc2)c2ccc(C(=O)N[C@@H](C)c3ccc([N+](=O)[O-])cc3)cc12,,9.35 µM (active)
CCCc1nn(C)c2c(=O)[nH]c(-c3cc(S(=O)(=O)N4CCN(C)CC4)ccc3OCC)nc12,96.2%,
Nc1ccc(S(=O)(=O)Nc2ncccn2)cc1,107%,
CN1CCN(c2c(F)cc3c(=O)c(C(=O)O)cn(CCF)c3c2F)CC1,98.5%,
Cc1cc(CN2CCN(c3c(Br)cnc4nc(-c5ccc(N6CCN(C)CC6)cc5)[nH]c34)CC2)no1,68.7%,
CN(C)CCN(C)C(=O)c1ccc(NC(=O)Nc2ccc(-c3nc(N4CCOCC4)c4ccn(CC(F)(F)F)c4n3)cc2)cc1,,0.132 µM (active)
COCCOc1ccc2c(c1)ncn2-c1ccc2cccc(N3CCC(N)CC3)c2n1,,18.7 µM (active)
N#CC1(c2cccc(C(=O)Nc3cc(Oc4ccc5nc(NC(=O)C6CC6)sc5n4)ccc3F)c2Cl)CC1,,3.72 µM (active)
O=C(O)CCCCCC(=O)NN=C1CCCC1,113%,
CC(C)C[C@@H](C=O)NC(=O)[C@H](CC(C)C)NC(=O)[C@H](CC(C)C)NC(=O)OCc1ccccc1 (Cbz-Leu-Leu-Leu-aldehyde),,0.743 µM (active)
CN(C)CCc1c[nH]c2ccc(C[C@H]3COC(=O)N3)cc12,,16.6 µM (active)
NS(=O)(=O)NCCNc1nonc1C(=Nc1ccc(F)c(Br)c1)NO,,2.63 µM (active)
O=C(O)C1CCCN(CCC=C(c2ccccc2)c2ccccc2)C1 (stereo not given),101%,
CC1Cc2ccccc2N1NC(=O)c1ccc(Cl)c(S(N)(=O)=O)c1 (stereo not given),104%,
O=C1NC(=O)[C@@H](c2cn3c4c(cccc24)CCC3)[C@H]1c1c[nH]c2ccccc12,,1.87 µM (active)
